The campaign covered roughly 1,300 compounds. About 930 (72%) were called active.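 How the source made its calls: active means fitted curve reaches 40% activation signal increase at or below the top valid tested concentration in every replicate test; inconclusive means replicate tests disagree in their calls; inactive means all replicate tests inactive, including effects opposite the expected signal rise.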 So high a share suggests a set chosen from earlier hits. Only a sample is shown. Measured potencies and affinities stand elsewhere.
Experiment: suppression of miR-122 activity, Renilla luciferase sensor – cell-based, Huh7 psiCHECK-miR122, cherry-pick, dose response (AID 652053)
Conditions: Huh7 psiCHECK-miR122 Renilla luciferase reporter, 48 h; series mostly up to 35 µM

outcome, inactive:
C/C=C/c1ccc([C@H]2[C@@H](CO)N(c3nc(CC)cs3)[C@H]2CNC(C)C)cc1
Cc1cc(C)cc(NC2=NC3(CCCCC3)N=C(N)N2)c1
C/C=C/c1ccc([C@H]2[C@H](CO)N(c3nc(CC)cs3)[C@H]2CNC(C)C)cc1
Cc1cc(N/N=C/c2ccc(O)c(C)c2O)nc(-c2ccccc2O)n1
CCC(=O)Nc1ccc(C(=O)Nc2cccc(C)n2)cc1
C[C@@H]1CN([C@@H](C)CO)C(=O)Cc2cc(NC(=O)Nc3cccc4ccccc34)ccc2O[C@@H]1CN(C)C(=O)NC1CCCCC1
C[C@H](CO)N1C[C@H](C)[C@H](CN(C)C(=O)NC2CCCCC2)Oc2ccc(NC(=O)Nc3cccc4ccccc34)cc2CC1=O
C[C@H](CO)N1C[C@H](C)[C@@H](CN(C)Cc2ccncc2)Oc2ccc(NC(=O)Nc3cccc4ccccc34)cc2CC1=O
CC(C)NC(=O)Nc1ccc2c(c1)CC(=O)N([C@H](C)CO)C[C@@H](C)[C@@H](CN(C)Cc1ccc(Oc3ccccc3)cc1)O2
COc1cccc(C(=O)Nc2cc([N+](=O)[O-])ccc2N2CCN(C)CC2)c1
COc1ccc(NC(C)=O)cc1NC(C)C(=O)Nc1cc(C(F)(F)F)ccc1N1CCOCC1 (stereo unspecified)
Cc1nc2ccccc2n1S(=O)(=O)c1ccc(F)cc1
CC(C)n1c(/C=C/c2ccccc2)nc2ccccc21
COc1ccc(S(=O)(=O)Nc2ccc3c(c2)COC3=O)cc1OC
CC(=O)N1[C@H](CO)[C@H](c2ccc(C3=CCCCC3)cc2)[C@@H]1CNC(=O)CN(C)C
Cc1ccc(C)c(CSc2nnc(-c3cccnc3)o2)c1
COc1ccc(OC)c(Nc2cc(C)nc3nc(C)nn23)c1
Cc1cc(OCC(O)CN2CCOCC2)cc(C)c1Cl (stereo unspecified)
O=C(Nc1cccc([N+](=O)[O-])c1)c1ccc(CSc2ccccc2)cc1
Fc1ccc(-n2nnc(-c3nccs3)n2)cc1
CCc1nc2sc3c(c2c(=O)n1NC(=O)CCl)CCCC3
COc1ccc(CN(C)C[C@@H]2OCCCC[C@@H](C)Oc3ccc(NC(=O)c4ccccc4)cc3C(=O)N([C@H](C)CO)C[C@@H]2C)cc1
COc1cccc(N2CCN(C(=S)Nc3cccc(C)c3)CC2)c1
C/C=C/c1ccc([C@@H]2[C@@H](CO)N(c3nc(CC)cs3)[C@@H]2CNC(C)C)cc1
COc1ccc(CNC(=O)C(c2ccco2)N(C(=O)c2csnn2)c2cccc(C)c2C)cc1 (stereo unspecified)
O=C(Oc1ccc(C(=S)N2CCOCC2)cc1)c1ccccc1
COc1cc(C(=S)N2CCOCC2)cc(OC)c1OC(=O)c1ccc(F)cc1
O=C(Oc1ccc(C(=S)N2CCOCC2)cc1)c1ccccc1F
O=C(Oc1ccc(C(=S)N2CCOCC2)cc1)c1ccc(F)cc1
CCOC(=O)c1ccc(NS(=O)(=O)c2ccc3[nH]c(=O)[nH]c3c2)cc1
CC(=O)N1[C@H](CO)[C@@H](c2ccc(C3=CCCCC3)cc2)[C@@H]1CNC(=O)CN(C)C
CCCNC(=O)NC[C@@H]1[C@H](c2ccc(C3=CCCC3)cc2)[C@H](CO)N1C(=O)CC
CCC(=O)N1[C@H](CNC(=O)CN(C)C)[C@@H](c2ccc(C3=CCCC3)cc2)[C@@H]1CO
CCCNC(=O)NC[C@H]1[C@@H](c2ccc(C3=CCCC3)cc2)[C@@H](CO)N1C(C)=O
CCCNC(=O)NC[C@H]1[C@H](c2ccc(C3=CCCC3)cc2)[C@@H](CO)N1C(=O)CC
CCCNC(=O)NC[C@H]1[C@@H](c2ccc(C3=CCCC3)cc2)[C@H](CO)N1C(=O)CC
CCCNC(=O)NC[C@H]1[C@H](c2ccc(C3=CCCC3)cc2)[C@H](CO)N1C(=O)CC
CCCNC(=O)NC[C@@H]1[C@H](c2ccc(C3=CCCC3)cc2)[C@@H](CO)N1C(=O)CC
CN(C)Cc1cccc(-c2ccccc2)c1O
O=S(=O)(Nc1ccncc1)c1ccc(Cl)cc1
COc1cc(OC)c2c(-c3cccc(-c4ccc(O)cc4)c3)cc(=O)oc2c1
COc1cc(OC)c2c(-c3cccc(-c4ccc(N(C)C)cc4)c3)cc(=O)oc2c1
COc1ccc(-c2cccc(-c3cc(=O)oc4cc(OC)cc(OC)c34)c2)cc1
Cc1cc(C(=O)N2CCc3ccccc32)n(-c2ccccc2)n1
CC(C)n1cc(NC(=O)c2cc(-c3ccccc3)on2)cn1
C/C(=N\NC(=O)c1cc(-c2cccs2)nc2ccccc12)c1ccccn1
O=C(C[C@@H]1CC[C@H]2[C@@H](COC[C@@H](O)CN2C(=O)C2CCCC2)O1)NCc1ccncc1
O=C(COc1ccccc1F)c1ccc(O)cc1O
COc1ccccc1N1CCN(S(=O)(=O)c2ccc(F)cc2)CC1
Cc1c(C(=O)N(C)CCC#N)oc2ccc(S(=O)(=O)N3CCOCC3)cc12
COc1ccc(NC(=O)N(C)C[C@H]2Oc3ccc(NC(=O)Nc4ccc(C(F)(F)F)cc4)cc3CC(=O)N([C@H](C)CO)C[C@H]2C)cc1
C[C@@H]1CN([C@@H](C)CO)C(=O)c2cc(NC(=O)CCC(F)(F)F)ccc2O[C@@H]1CN(C)C(=O)Nc1ccc2c(c1)OCO2
COc1ccc(NC(=O)N(C)C[C@H]2Oc3ccc(NC(=O)Nc4ccc(C(F)(F)F)cc4)cc3CC(=O)N([C@H](C)CO)C[C@@H]2C)cc1
COc1ccc(NC(=O)N(C)C[C@@H]2Oc3ccc(NC(=O)Nc4ccc(C(F)(F)F)cc4)cc3CC(=O)N([C@@H](C)CO)C[C@H]2C)cc1
COc1ccc(NC(=O)N(C)C[C@@H]2Oc3ccc(NC(=O)Nc4ccc(C(F)(F)F)cc4)cc3CC(=O)N([C@H](C)CO)C[C@@H]2C)cc1
COc1ccc(NC(=O)N(C)C[C@H]2Oc3ccc(NC(=O)Nc4ccc(C(F)(F)F)cc4)cc3CC(=O)N([C@@H](C)CO)C[C@H]2C)cc1
Cc1ccc(S(=O)(=O)N(C)C[C@@H]2Oc3ccc(NC(=O)Nc4ccc(C(F)(F)F)cc4)cc3CC(=O)N([C@@H](C)CO)C[C@@H]2C)cc1
COc1ccc(NC(=O)N(C)C[C@@H]2Oc3ccc(NC(=O)Nc4ccc(C(F)(F)F)cc4)cc3CC(=O)N([C@H](C)CO)C[C@H]2C)cc1
COc1ccc(NC(=O)N(C)C[C@H]2Oc3ccc(NC(=O)Nc4ccc(C(F)(F)F)cc4)cc3CC(=O)N([C@@H](C)CO)C[C@@H]2C)cc1
Cc1ccc(S(=O)(=O)N(C)C[C@@H]2Oc3ccc(NC(=O)Nc4ccc(C(F)(F)F)cc4)cc3CC(=O)N([C@H](C)CO)C[C@@H]2C)cc1
CSC(=S)NCc1cccnc1
Cc1ccc(NC(=O)N(C2=NCC(C)S2)c2ccccc2)cc1 (stereo unspecified)
Cn1c(=O)c2cc(S(=O)(=O)NCCC(=O)NCCC3=CCCCC3)ccc2n(C)c1=O
Cc1ccc(SC(C)C(=O)NCCC2=CCCCC2)cc1 (stereo unspecified)
Cc1ccc(-c2nnc(SCc3ccc(C#N)cc3)n2Cc2ccco2)cc1
COc1ccc(OC)c(-n2cc3c(=O)n(C)c(=O)n(C)c3c2)c1
CC(C)c1cc(C(=O)N/N=C/C(Br)=C/c2ccccc2)n[nH]1
O=C(Nc1nc2c(s1)CCc1ccccc1-2)c1ccco1
CCc1nc2ccc(C(=O)N3CCN(C(=O)c4ccco4)CC3)cn2c1N(C)C(=O)COc1ccccc1
Cc1ccc(NC(=O)COc2ccc(Br)cc2CO)cc1
CC(=O)N1[C@H](CNC(=O)CN(C)C)[C@H](c2ccc(C3=CCCCC3)cc2)[C@@H]1CO
CC(=O)N(C)C[C@@H]1[C@@H](c2ccc(-c3cccnc3)cc2)[C@H](CO)N1C(=O)C1CC1
CC(=O)N(C)C[C@H]1[C@H](c2ccc(-c3cccnc3)cc2)[C@@H](CO)N1C(=O)C1CC1
CN1[C@H](CO)[C@@H]2c3ccccc3N(C(=O)c3ccc(F)cc3)C[C@@H]21
O=C(c1ccc(F)cc1)N1C[C@H]2[C@@H](c3ccccc31)[C@H](CO)N2C(=O)c1ccc(F)cc1
O=C(Nc1ccccc1F)N1C[C@@H]2[C@H](c3ccccc31)[C@H](CO)N2C(=O)c1ccc(F)cc1
CC(=O)N1[C@H](CO)[C@@H]2c3ccccc3N(C(=O)c3ccc(F)cc3)C[C@@H]21
CC(=O)N1C[C@H]2[C@@H](c3ccccc31)[C@@H](CO)N2C(=O)c1ccc(F)cc1
O=C(Nc1ccccc1F)N1C[C@@H]2[C@H](c3ccccc31)[C@@H](CO)N2C(=O)c1ccc(F)cc1
O=C(Nc1ccccc1F)N1C[C@H]2[C@@H](c3ccccc31)[C@H](CO)N2C(=O)c1ccc(F)cc1
CC(C)C(=O)Nc1ccc2c(c1)C(=O)N(C)[C@@H]1CC[C@H](CC(=O)NCc3cccc(F)c3)O[C@@H]1CO2
CC(C)C(=O)Nc1ccc2c(c1)C(=O)N(C)[C@@H]1CC[C@@H](CC(=O)NCc3cccc(F)c3)O[C@H]1CO2
CN1C(=O)c2cc(NC(=O)C3CC3)ccc2OC[C@H]2O[C@H](CC(=O)NCc3cccc(F)c3)CC[C@H]21
Cc1ccc2c(CN3CCCc4ccccc43)cc(=O)oc2c1C
C[C@H](CO)N1C[C@H](C)[C@@H](CN(C)Cc2ccncc2)Oc2c(NC(=O)C3CCOCC3)cccc2C1=O
CNC[C@H]1Oc2c(NC(=O)C3CCOCC3)cccc2C(=O)N([C@H](C)CO)C[C@@H]1C
